According to the supplement of paper PMC6897291:
Structures can show the parent of a compound that is named as a salt.

System: U-2932
Experiment: growth inhibition by drug plus 177Lu-lilotomab satetraxetan (1 - RLU/untreated control) (fraction); higher = stronger inhibition
Settings: 10 nM; time (day): 5; 177Lu-lilotomab satetraxetan 1 ug/ml
Outline: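 With or without 18 h pretreatment by a radiolabelled anti-CD37 antibody conjugate (~600 MBq/mg; 0.5 µg/ml RIVA, 1 µg/ml U-2932), RIVA and U-2932 cells were washed and plated at 3,000 cells/well. Pre-printed compound doses were 10/100 nM for RIVA and 10/1,000 nM for U-2932. Growth inhibition uses RealTime-Glo RLU relative to the untreated no-drug wells. The calculation is 1 − RLU/mean of 48 such wells per plate, with reads daily from day 3 after 1 h at 37°C.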

Structure (SMILES)	growth inhibition by drug plus 177Lu-lilotomab satetraxetan
COc1ccc(S(=O)(=O)Nc2cccnc2Nc2ccc(O)cc2)cc1	0.0522
C[C@]12CCC(=O)C=C1CC[C@@H]1[C@@H]2[C@@H](O)C[C@@]2(C)[C@H]1CC[C@]2(O)C(=O)CO [Hydrocortisone (Cortisol)]	0.119
COc1cc(OC2CCN(C)CC2)ccc1Nc1ncc2c(n1)n(C1CCCC1)c(=O)n2C	0.0152
Nc1nc(F)nc2c1ncn2[C@@H]1O[C@H](CO)[C@@H](O)[C@@H]1O [Fludarabine (Fludara)]	0.126
Nc1nc(Nc2ccc(S(N)(=O)=O)cc2)nn1C(=O)c1c(F)cccc1F	0.0808
Nc1ncn([C@@H]2O[C@H](CO)[C@@H](O)[C@H]2O)c(=O)n1 [Azacitidine (Vidaza)]	0.0134
COc1cc2nccc(Oc3ccc(NC(=O)NC4CC4)c(Cl)c3)c2cc1C(N)=O [E7080 (Lenvatinib)]	0.0178
Nc1ccn([C@@H]2O[C@H](CO)[C@@H](O)[C@@H]2O)c(=O)n1 [Cytarabine]	-0.0153
Nc1cccc2c1C(=O)N(C1CCC(=O)NC1=O)C2=O (stereo not drawn) [Pomalidomide]	0.0448
CN(C)c1nc(N(C)C)nc(N(C)C)n1 [Altretamine (Hexalen)]	-0.0141
Cc1[nH]c(/C=C2\C(=O)Nc3ccc(S(=O)(=O)N(C)c4cccc(Cl)c4)cc32)c(C)c1C(=O)N1CCN(C)CC1	0.0856
O=C(O[C@@H]1Cc2c(O)cc(O)cc2O[C@@H]1c1cc(O)c(O)c(O)c1)c1cc(O)c(O)c(O)c1 [(-)-Epigallocatechin gallate]	-0.03
CCc1c2c(nc3ccc(OC(=O)N4CCC(N5CCCCC5)CC4)cc13)-c1cc3c(c(=O)n1C2)COC(=O)[C@]3(O)CC [Irinotecan HCl Trihydrate (Campto)]	0.0458
S=C(NCc1ccc2c(c1)OCO2)N1CCN(c2ncnc3c2oc2ccccc23)CC1 [Amuvatinib (MP-470)]	0.162
COc1ccc2c3n(c(=NC(=O)c4cccnc4)nc2c1OC)CCN3	0.0894
C#Cc1cccc(Nc2ncnc3cc(OCCOC)c(OCCOC)cc23)c1 [Erlotinib HCl]	0.208
Cc1ccc(-c2cc(C(F)(F)F)nn2-c2ccc(S(N)(=O)=O)cc2)cc1 [Celecoxib]	0.0111
N#CC[C@H](C1CCCC1)n1cc(-c2ncnc3[nH]ccc23)cn1	-0.193
CCc1cncnc1N1CCN(Cc2nc3ccc(C(F)(F)F)cc3[nH]2)CC1	0.0426

Structure (SMILES)	growth inhibition by drug plus 177Lu-lilotomab satetraxetan
CCN(CC)C(=S)SSC(=S)N(CC)CC [Disulfiram (Antabuse)]	0.0516
CC(C)[C@H](C(=O)Nc1ccc(C(=O)NO)cc1)c1ccccc1	0.0282
CC(=O)O[C@]1(C(C)=O)CC[C@H]2[C@@H]3C=C(C)C4=CC(=O)CC[C@]4(C)[C@H]3CC[C@@]21C [Megestrol Acetate]	0.0868
COc1cc2ncnc(Nc3cccc(Br)c3)c2cc1OC	0.00885
N#Cc1ccc(C(c2ccc(C#N)cc2)n2cncn2)cc1 [Letrozole]	-0.0651
CC(=O)c1c(C)c2cnc(Nc3ccc(N4CCNCC4)cn3)nc2n(C2CCCC2)c1=O	0.0227
COc1cccc2c1C(=O)c1c(O)c3c(c(O)c1C2=O)C[C@@](O)(C(=O)CO)C[C@@H]3O[C@H]1C[C@H](N)[C@H](O)[C@H](C)O1 [Doxorubicin (Adriamycin)]	0.589
CC(C)(C)c1[nH]cnc1/C=c1\[nH]c(=O)/c(=C/c2ccccc2)[nH]c1=O [NPI-2358 (Plinabulin)]	0.165
COc1cc(Nc2ncc3c(n2)-c2ccc(Cl)cc2C(c2c(F)cccc2OC)=NC3)ccc1C(=O)O [MLN8237 (Alisertib)]	0.0508
O=c1[nH]cc(F)c(=O)[nH]1 [Adrucil (Fluorouracil)]	0.0517
CC(C)c1ccc(Cn2ccc3c4c(N)nc(NC5CC5)nc4ccc32)cc1	0.261
CC/C(=C(\c1ccccc1)c1ccc(OCCN(C)C)cc1)c1ccccc1 [Tamoxifen Citrate (Nolvadex)]	0.2
Cn1cc(C2=C(c3ccc(Cl)cc3Cl)C(=O)NC2=O)c2ccccc21	0.017
c1ccc(-c2nn3c(c2-c2ccnc4cc(OCCN5CCOCC5)ccc24)CCC3)nc1	0.139
O=C(NCCS(=O)(=O)c1ccc(C(F)(F)F)cn1)c1ccc(Cl)cc1	0.0668
Cc1ccc(S(=O)(=O)C=CC#N)cc1	0.0547
CCC1=C[C@@H]2CN(C1)Cc1c([nH]c3ccccc13)[C@@](C(=O)OC)(c1cc3c(cc1OC)N(C)[C@H]1[C@@](O)(C(=O)OC)[C@H](OC(C)=O)[C@]4(CC)C=CCN5CC[C@]31[C@@H]54)C2 [Vinorelbine (Navelbine)]	0.598
Cc1cc(Nc2cc(N3CCN(C)CC3)nc(/C=C/c3ccccc3)n2)n[nH]1	-0.0755
CN(N=O)C(=O)N[C@@H](C=O)[C@@H](O)[C@H](O)[C@H](O)CO [Streptozotocin (Zanosar)]	-0.0238
